The text below walks through data of PubChem BioAssay.

Values without a mark were called inactive. Calls of active or inactive are those of the source.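 Rule for the calls, unless noted: active = compounds that lower survival of DLD-1 colon cancer cells in the luminescence readout, no cutoff given; inactive = the rest.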

A short description of the first experiment: decreased DLD-1 cellular survival, CellTiter-Glo luminescent readout, NPC compound collection, primary HTS (AID 1117346). The settings on record: DLD-1 viability, CellTiter-Glo luminescence; at 20 µM (top of the series). (In general: ATP-based viability assays read luminescence as a measure of living cells.)
As for `COc1cc(N)c(Cl)cc1C(=O)NC1CCN(CCCOc2ccc(F)cc2)CC1OC` (stereo unspecified), the viability decrease (inhibition) was 22.4%. Same read-out and setting: the figure for `O=C(OOC(=O)c1ccccc1)c1ccccc1` is 18.9%; for `C[C@@]12C(=O)OC(=O)[C@]1(C)C1CCC2O1` it is 91% (active); for `CCOCC(O)COc1ccc(NC(=O)CC[S+](C)C)cc1` (stereo unspecified) it is -3.6%. For the molecule `C[N+](C)(C)CCCCCCCCCC[N+](C)(C)C`, the viability decrease (inhibition) is -0.3%. Turning to `CC[C@@H](CO)NCCN[C@@H](CC)CO`, the viability decrease (inhibition) was -13%. On the same count and under the same terms, the figure for `Cc1ncc(CSSCc2cnc(C)c(O)c2CO)c(CO)c1O` is 15.6%; for `O=C(O)CN(CC(=O)O)Cc1cc2c(-c3ccccc3C(=O)O)c3cc(CN(CC(=O)O)CC(=O)O)c(=O)cc-3oc2cc1O` it is 14.8%.

Take `CC1=C(C/C=C(\C)CCC[C@H](C)CCC[C@H](C)CCCC(C)C)C(=O)c2ccccc2C1=O`: the viability decrease (inhibition) is -6.65%. Still for that read-out and setting: with `OCCc1ccccc1` the figure was -12.4%; with `O=C1c2ccccc2C(=O)C1c1ccc(Br)cc1`, 26.1%; with `CCOC(=O)c1ccc(O)cc1`, 11.2%. Consider `O=C(CCCl)NCc1ccccc1`, for which the viability decrease (inhibition) was 14.6%. Still for that read-out and setting: the figure for `CC1(C)[C@@H]2CC[C@@]1(C)C(=O)C2` is 15.5%. Still for that read-out and setting: the figure for `Cc1cc(C(C#N)c2ccc(Cl)cc2)c(Cl)cc1NC(=O)c1cc(I)cc(I)c1O` (stereo unspecified) is 101% (active). Same read-out and setting: with `CC(C)CCCC(C)N` (stereo unspecified) the figure was -8.6% (active); with `NCCNCCNCCN`, 3.2%. With `Nc1ncn([C@H]2C[C@H](O)[C@@H](CO)O2)c(=O)n1`, the viability decrease (inhibition) was 18.9%. `CC(O)Cn1cnc2c1c(=O)n(C)c(=O)n2C` (stereo unspecified): the viability decrease (inhibition) is 6.9%. The same measure, in the same setting: the figure for `CC(=O)NCc1c(I)c(NC(C)=O)c(I)c(C(=O)O)c1I` is -14.8%.

Turning to `O=S(=O)(O)CCCS(=O)(=O)O`, the viability decrease (inhibition) is -13.5%.

With `CNCc1ccccc1`, the viability decrease (inhibition) was -15.4%. As for `CCN(CC)CCOc1ccc2c(c1)C(=O)c1cc(OCCN(CC)CC)ccc1-2`, the viability decrease (inhibition) is 38.8%. On the same count and under the same terms, with `CN(C)CCCOc1nn(Cc2ccccc2)c2ccccc12` the figure was 84.1% (active); with `CCCCCCCCCCOc1cc2c(=O)c(C(=O)OCC)c[nH]c2cc1OCC`, -42%; with `NC(=O)c1cc[n+](CC2=C(C(=O)[O-])N3C(=O)[C@@H](NC(=O)Cc4cccs4)[C@H]3SC2)cc1`, 5.4%. On to `Cc1c(F)c(N2CCNC(C)C2)cc2c1c(=O)c(C(=O)O)cn2C1CC1` (stereo unspecified), for which the viability decrease (inhibition) is -10.1%. As to `Cc1cc2nc3ccc(=[N+](C)C)cc-3sc2cc1N`, the viability decrease (inhibition) is 38.4%. Same read-out and setting: the figure for `NC(=O)C1(N2CCCCC2)CCN(CCCC(=O)c2ccc(F)cc2)CC1` is -5.9%; for `CC(=O)NC(Cc1ccccc1)C(=O)O` (stereo unspecified) it is 8.55%.

With `O=C(Nc1ccc(C(=O)O)c(O)c1)c1ccccc1`, the viability decrease (inhibition) is 0.8%. Same read-out and setting: the figure for `CC(C)=CCC/C(C)=C/CO` is -8.2%. `CC1=C(/C=C/C(C)=C/C=C/C(C)=C/C(=O)Nc2ccc(O)cc2)C(C)(C)CCC1`: the viability decrease (inhibition) is 94.3% (active).

On to `O=C1OC2(c3ccc(O)cc3Oc3cc(O)ccc32)c2ccccc21`, for which the viability decrease (inhibition) was -11.6%. As to `COc1cc(C(=O)NCCCCCC(=O)O)cc(OC)c1OC`, the viability decrease (inhibition) is -0.7%. The same measure, in the same setting: the figure for `OC1C(O)C(O)C(O)C(O)C1O` (stereo unspecified) is 0.6%; for `Nc1nc(Cl)nc2c1ncn2[C@@H]1O[C@H](CO)[C@@H](O)[C@@H]1F` it is 43.5%. `CC(O)(P(=O)(O)O)P(=O)(O)O`: the viability decrease (inhibition) is 9.1%.

Turning to `CC(=O)OCC(=O)[C@@]1(O)CCC2C3CCC4=CC(=O)CC[C@]4(C)C3[C@@H](O)C[C@@]21C` (stereo partly specified), the viability decrease (inhibition) was -12.5%. For the molecule `NC(=O)CCCCC1CCSS1` (stereo unspecified), the viability decrease (inhibition) is -25.4%.

Another experiment is described as follows: differential killing of epithelial or mesenchymal cells, primary screen, imaging, PC-3E GFP, TEM4-18 mCherry, co-culture (AID 1345086;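 active = compounds killing one labelled cell type while sparing the other, by normalised counts and ratio limits, not self-fluorescent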;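 note: normalised mesenchymal count divided by normalised epithelial count so high means epithelial killing; cells exposed to compound for 72 h before imaging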). Particulars: imaging cell counts, at 1 µM, actives lie on both sides, counts scaled to control wells, 1 = unselective.
As for `COc1cc(N)c(Cl)cc1C(=O)NC1CCN(CCCOc2ccc(F)cc2)CC1OC` (stereo unspecified), the red/green cell ratio (normalised) was 0.95. `O=C(OOC(=O)c1ccccc1)c1ccccc1`: the red/green cell ratio (normalised) was 1.04. For the molecule `C[C@@]12C(=O)OC(=O)[C@]1(C)C1CCC2O1`, the red/green cell ratio (normalised) is 0.98. Still for that read-out and setting: the figure for `C[N+](C)(C)CCCCCCCCCC[N+](C)(C)C` is 0.87; for `CC[C@@H](CO)NCCN[C@@H](CC)CO` it is 0.98; for `Cc1ncc(CSSCc2cnc(C)c(O)c2CO)c(CO)c1O` it is 0.89.

Take `O=C(O)CN(CC(=O)O)Cc1cc2c(-c3ccccc3C(=O)O)c3cc(CN(CC(=O)O)CC(=O)O)c(=O)cc-3oc2cc1O`: the red/green cell ratio (normalised) is 0.97. Still for that read-out and setting: with `CC1=C(C/C=C(\C)CCC[C@H](C)CCC[C@H](C)CCCC(C)C)C(=O)c2ccccc2C1=O` the figure was 1.1; with `OCCc1ccccc1`, 0.97. On the same count and under the same terms, the figure for `O=C1c2ccccc2C(=O)C1c1ccc(Br)cc1` is 0.9; for `CCOC(=O)c1ccc(O)cc1` it is 0.82.

For the molecule `O=C(CCCl)NCc1ccccc1`, the red/green cell ratio (normalised) is 0.95. Take `CC1(C)[C@@H]2CC[C@@]1(C)C(=O)C2`: the red/green cell ratio (normalised) is 0.84. As for `Cc1cc(C(C#N)c2ccc(Cl)cc2)c(Cl)cc1NC(=O)c1cc(I)cc(I)c1O` (stereo unspecified), the red/green cell ratio (normalised) is 0.8. On the same count and under the same terms, the figure for `CC(C)CCCC(C)N` (stereo unspecified) is 1.15; for `NCCNCCNCCN` it is 0.86; for `CC(O)Cn1cnc2c1c(=O)n(C)c(=O)n2C` (stereo unspecified) it is 0.96.

On to `CC(=O)NCc1c(I)c(NC(C)=O)c(I)c(C(=O)O)c1I`, for which the red/green cell ratio (normalised) was 1.24.

For the molecule `O=S(=O)(O)CCCS(=O)(=O)O`, the red/green cell ratio (normalised) was 0.74.

As for `CNCc1ccccc1`, the red/green cell ratio (normalised) is 0.9.

As for `CCN(CC)CCOc1ccc2c(c1)C(=O)c1cc(OCCN(CC)CC)ccc1-2`, the red/green cell ratio (normalised) was 1.18. Still for that read-out and setting: the figure for `CN(C)CCCOc1nn(Cc2ccccc2)c2ccccc12` is 0.88; for `CCCCCCCCCCOc1cc2c(=O)c(C(=O)OCC)c[nH]c2cc1OCC` it is 1. Regarding `NC(=O)c1cc[n+](CC2=C(C(=O)[O-])N3C(=O)[C@@H](NC(=O)Cc4cccs4)[C@H]3SC2)cc1`, the red/green cell ratio (normalised) is 0.75. The same measure, in the same setting: the figure for `Cc1c(F)c(N2CCNC(C)C2)cc2c1c(=O)c(C(=O)O)cn2C1CC1` (stereo unspecified) is 1. On to `Cc1cc2nc3ccc(=[N+](C)C)cc-3sc2cc1N`, for which the red/green cell ratio (normalised) was 1.59. On the same count and under the same terms, with `NC(=O)C1(N2CCCCC2)CCN(CCCC(=O)c2ccc(F)cc2)CC1` the figure was 0.88; with `CC(=O)NC(Cc1ccccc1)C(=O)O` (stereo unspecified), 0.91; with `O=C(Nc1ccc(C(=O)O)c(O)c1)c1ccccc1`, 1.04.

In the case of `CC(C)=CCC/C(C)=C/CO`, the red/green cell ratio (normalised) is 0.92. On to `O=C1OC2(c3ccc(O)cc3Oc3cc(O)ccc32)c2ccccc21`, for which the red/green cell ratio (normalised) was 1.43. Turning to `COc1cc(C(=O)NCCCCCC(=O)O)cc(OC)c1OC`, the red/green cell ratio (normalised) was 0.91. Consider `OC1C(O)C(O)C(O)C(O)C1O` (stereo unspecified), for which the red/green cell ratio (normalised) was 1.17. On the same count and under the same terms, the figure for `CC(O)(P(=O)(O)O)P(=O)(O)O` is 0.95; for `CC(=O)OCC(=O)[C@@]1(O)CCC2C3CCC4=CC(=O)CC[C@]4(C)C3[C@@H](O)C[C@@]21C` (stereo partly specified) it is 1.16.

Turning to `NC(=O)CCCCC1CCSS1` (stereo unspecified), the red/green cell ratio (normalised) is 1.02.
